A selection: hits, their analogues and other compounds. The true share with any hit is near 5.3%.
HCV inh: qHTS Assay for Inhibitors of Hepatitis C Virus (HCV) | Potency, µM (highest dose often 41.8 µM), most hits filed as inhibitors | AID 651820, 2012 | actives 3.4% (n = 340,000) | Huh7.5.1 HCVcc-Cre infection, luciferase reporter, 44 h; active = well fitted inhibition curve with a large enough effect; inconclusive = small, poorly fitted or top-dose-only effect, or another doubt; inactive = no such curve, though single readings can be large or run the other way
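After 44 h co-culture of compound, cells and HCVcc-Cre (~0.5 moi), substrate is added for 15 min at room temperature and luciferase measured over 15 sec. Cells were seeded at 1,000/well and pre-cultured 4 h.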
Lassa entry inh: qHTS for Inhibitors of binding or entry into cells for Lassa Virus. Lassa virus pseudotype entry inhibition, cell reporter. Potency, µM (titrated, usually from 37.9 µM), usual class: inhibitors. actives 1.2% (n = 300,000). AID 540256, 2011; calls by dose curve; tested in HEK293 cells; also: nearly all actives have a fitted effect of over 50% in size
VACV Venus inh: qHTS for Stage-Specific Inhibitors of Vaccinia Orthopoxvirus: Venus Reporter Primary qHTS; Potency, µM (doses to about 36.5 µM), most hits filed as inhibitors; actives 0.46% (n = 330,000); AID 720580, 2013; Vaccinia virus Venus reporter expression, fluorescence; calls by dose curve; tested in A549 cells; also: nearly all actives have a fitted effect of over 30% in size
Vaccinia mCherry: qHTS for Stage-Specific Inhibitors of Vaccinia Orthopoxvirus: mCherry Reporter Primary qHTS | Potency, µM (top dose mostly 36.5 µM), actives largely listed as inhibitors | actives 0.63% (n = 310,000) | Vaccinia virus mCherry reporter infection, fluorescence; calls by dose curve; tested in A549 cells; also: nearly all actives have a fitted effect of over 35% in size
FMDV inh: High Throughput Screening for Foot and Mouth Disease Virus Antivirals; FMDV antiviral cell-based qHTS; actives 1.2% (n = 410,000); AID 1159524, 2015; Potency, µM (doses to about 57.9 µM), usual class: inhibitors; calls by dose curve; tested in HEK293T cells; also: read-out not given here; nearly all actives have a fitted effect of over 45% in size
MARV entry inh: qHTS for inhibitors of binding or entry into cells for Marburg Virus. Marburg virus pseudotyped entry inhibition, cell reporter. Potency, µM (highest dose often 37.8 µM), hits mostly inhibitors. actives 1.8% (n = 300,000). AID 540276, 2011; calls by dose curve; tested in HEK293 cells
Large screens that a line does not name were inactive.

COc1ccc(NCc2nnc(SCC(=O)Nc3nc(-c4ccccc4)cs3)n2-c2ccccc2)cc1	HCV inh inconclusive, MARV entry inh inconclusive
Cn1c(=O)c2c(ncn2CC(=O)Nc2nc(-c3ccccc3Cl)cs2)n(C)c1=O	HCV inh inconclusive, Lassa entry inh inconclusive, FMDV inh 13µM, MARV entry inh inconclusive (no result: VACV Venus inh, Vaccinia mCherry)
Cc1cccc(Nc2nc(NCc3ccco3)c3ccccc3n2)c1	HCV inh 6.3µM, Lassa entry inh 5.8µM, VACV Venus inh 13µM, Vaccinia mCherry inconclusive, FMDV inh 28µM, MARV entry inh inconclusive
CN(C)S(=O)(=O)Nc1ccc(-c2cn3ccsc3n2)cc1	Vaccinia mCherry inconclusive (no result: HCV inh, MARV entry inh)
COc1ccc(Nc2nc(N3CCCCC3)nc3ccccc23)c(OC)c1	HCV inh inconclusive, MARV entry inh inconclusive
COc1ccc(S(=O)(=O)N2c3ccccc3OCC2c2ccccc2)cc1 (centres undefined)	HCV inh inconclusive, FMDV inh 13µM, MARV entry inh inconclusive (no result: VACV Venus inh, Vaccinia mCherry)
COC(=O)C(NC(=O)c1ccc(F)cc1)(Nc1ncc(S(=O)(=O)c2ccc([N+](=O)[O-])cc2)s1)C(F)(F)F (centres undefined)	HCV inh inconclusive, Lassa entry inh inconclusive, VACV Venus inh inconclusive, Vaccinia mCherry 11µM, FMDV inh 13µM, MARV entry inh inconclusive
CCOC(=O)c1sc(NC(=O)c2ccccc2)cc1C	HCV inh inconclusive, Lassa entry inh inconclusive, MARV entry inh inconclusive (no result: VACV Venus inh, Vaccinia mCherry)
O=C(NCC(=O)N(c1ccc(F)cc1)C(C(=O)NC1CCCCC1)c1cccnc1)c1ccco1 (centres undefined)	Lassa entry inh inconclusive, MARV entry inh inconclusive
COc1ccc(NC(=S)Nc2cc(C)ccn2)c(OC)c1	HCV inh inconclusive, MARV entry inh inconclusive
COc1ccc(NC(=O)CCCS(=O)(=O)c2nc(-c3ccccc3OC)cc(C(F)(F)F)n2)c(OC)c1	Lassa entry inh inconclusive, MARV entry inh inconclusive (no result: HCV inh)
CCOC(=O)c1sc(NC(=O)c2c(C)nn(Cc3ccccc3)c2C)cc1C	HCV inh 18µM, VACV Venus inh inconclusive, Vaccinia mCherry inconclusive, MARV entry inh inconclusive
CCc1nc(N2CCN(C(=O)CCl)CC2)c2c3c(sc2n1)CC(C)CC3 (centres undefined)	HCV inh inconclusive, FMDV inh inconclusive, MARV entry inh inconclusive
Cn1c2ccccc2c(=O)c2ccc(NCCc3cccs3)cc21	HCV inh 11µM, VACV Venus inh inconclusive (no result: Lassa entry inh, MARV entry inh)
CN(c1ccc(-c2csc(NC(=O)CCCc3nc4ccccc4c(=O)[nH]3)n2)cc1)S(C)(=O)=O	FMDV inh 35µM (no result: HCV inh, Lassa entry inh, MARV entry inh)
CC1CC(C)CN(S(=O)(=O)c2cc3c4c(c2)CCC(=O)N4CCC3)C1 (centres undefined)	HCV inh inconclusive
Cc1csc(SCC(=O)NCC2Cc3cc(-c4cncnc4)ccc3O2)n1 (centres undefined)	none (no result: HCV inh, Lassa entry inh, MARV entry inh)
CC(=O)Nc1ccc(-c2csc(NC(=O)CC(NC(C)=O)c3ccccc3)n2)cc1 (centres undefined)	none
COc1ccc(-c2cc(C(F)(F)F)nc(S(=O)(=O)CCCC(=O)Nc3cc(C)on3)n2)cc1OC	HCV inh inconclusive, Lassa entry inh inconclusive, FMDV inh 13µM, MARV entry inh inconclusive
COc1ccc(/C=N\NC(=O)c2ccccc2Br)cc1COc1ccccc1	HCV inh 14µM, FMDV inh inconclusive (no result: Lassa entry inh, VACV Venus inh, Vaccinia mCherry, MARV entry inh)
Cc1cccc2[nH]cc(/C=C3/C=Nc4ccccc43)c12	none (no result: HCV inh, Lassa entry inh, FMDV inh, MARV entry inh)
CCOC(=O)CSc1nc(-c2ccc(OCC)cc2)cc(C(F)(F)F)c1C#N	none (no result: HCV inh)
COc1ccc(/C=N/NC(=O)CCSc2nc3ccccc3s2)cc1	HCV inh 3.5µM, Lassa entry inh inconclusive, MARV entry inh inconclusive (no result: VACV Venus inh, Vaccinia mCherry)
CCc1nn(CC(=O)NCc2ccco2)c(=O)c2cc3cc(F)ccc3n12	none (no result: HCV inh, Lassa entry inh)
Cc1ccc(S(=O)(=O)NCC2CCC(C(=O)NCCc3ccc(Cl)cc3)CC2)cc1 (centres undefined)	none (no result: HCV inh, MARV entry inh)
CC(C)NS(=O)(=O)c1ccc(OCC(=O)N2CCN(Cc3ccc4c(c3)OCO4)CC2)c(Cl)c1	HCV inh 11µM, Lassa entry inh inconclusive, Vaccinia mCherry inconclusive, FMDV inh inconclusive, MARV entry inh inconclusive
CCCN(CCC)CCNC(=O)CN1C(=O)COc2ccc(S(=O)(=O)N3CCC(C)CC3)cc21	none (no result: HCV inh)
CC(C)n1c(NCCO)nc2ccccc21	none
